From the supplement of paper PMC13380429 come the findings set out here.

Experiment [1] relates to Vero E6 infected with SARS-CoV-2. In words: morphology score (similarity to uninfected cells); higher = more like uninfected cells. The settings on record: 24 h.
For experiment [2] the test system is unchanged. In words: SARS-CoV-2 infection rate relative to infected DMSO; higher = more infection, active = 60 or less. The settings on record: 24 h.

Regarding `CCOC(=O)[C@H](CCc1ccccc1)N[C@H]1CCc2ccccc2N(CC(=O)O)C1=O` [benazepril] (10 µM), the morphology score in experiment [1] came out at 0.413. Besides, the SARS-CoV-2 infection rate in experiment [2] is 90.5% (inactive).

As to `CC(=O)NO` [acetohydroxamic-acid] (10 µM), the morphology score in experiment [1] was -0.0513. The SARS-CoV-2 infection rate in experiment [2] is 106% (inactive).

`CCCCNc1ncc(-c2ccc(CN3CCOCC3)cn2)c(N[C@H]2CC[C@H](O)CC2)n1` (10 µM): the morphology score in experiment [1] is 0.102. Moreover, the SARS-CoV-2 infection rate in experiment [2] is 113% (inactive).

Turning to `c1ccc(CCCN2CCN(CCOC(c3ccccc3)c3ccccc3)CC2)cc1` (10 µM), in experiment [1], the morphology score turned out to be 0.239. Also, the SARS-CoV-2 infection rate in experiment [2] was 94% (inactive).

Take `CN1CCN(CC(=O)N2c3ccccc3C(=O)Nc3cccnc32)CC1` [pirenzepine] (10 µM): the morphology score in experiment [1] was -0.00972. The SARS-CoV-2 infection rate in experiment [2] was 108% (inactive).
